The source of these data is PubChem BioAssay AID651602 (The Scripps Research Institute Molecular Screening Center, 2012).

Among all 360,000 compounds or so, about 950 (0.26%) were called active. The full list was thinned out, with actives kept by preference. Unmarked numbers belong to inactive results. Rule as the data show it: active = inhibition above about 11%; inactive = the rest.

The assay in a line: growth loss of phage-infected E. coli, primary screen, RecBCD inhibitor project, absorbance, with phage, HTS (AID 651602). As to conditions: at 11.9 µM, active compounds read high.
Consider `C[C@H]1CN([C@@H](C)CO)C(=O)CCCn2nncc2CO[C@@H]1CN(C)C(=O)Nc1ccc(N2CCN(C)CC2)cc1`, for which the inhibition was 0.4%.
The figure for `C=CCNC(=O)CSc1nc2sc(C)c(C)c2c(=O)[nH]1` is 97.6% (active); for `O=C1Nc2ccccc2C1=NN=Cc1ccco1` it is -0.54%; for `COC(=O)C1=C(C)N(Cc2ccccc2C(F)(F)F)C(=NCC2CC2)NC1c1cccc(Cl)c1` (configuration not stated) it is 0.63%.
Then `CCOC(=O)c1ccc(NC(=O)CCn2c(=O)oc3ccccc32)cc1`, with 1.49%; and `Cc1ccc(NC(=O)Nc2nnc(-c3ccncc3)s2)cc1`, with 12.4% (active); and `NC1=NC(=O)C(Cc2cccc(Cl)c2Cl)S1` (configuration not stated), with 14.8% (active).
The figure for `CC1(C(=O)NS(=O)(=O)c2ccccc2)CCN1C(=O)c1ccccc1` (configuration not stated) is 2.52%.
On to `C=CCN1C(=O)N(Cc2ccccc2)c2ccccc2S1(=O)=O`, for which the inhibition is 1.27%.
The figure for `O=C(Nc1ccccc1)Nc1nnc(COc2ccccc2F)s1` is 0.84%; for `C[C@H](O)[C@@H]1CN2CCc3ccc(-c4ccc5c(c4)OCO5)cc3[C@@H]2C[C@@H]1N(C)C(=O)C1CCCCC1` it is 4.59%; for `O=C1CCC(=O)N(O)CCCCCNC(=O)CCC(=O)N(O)CCCCCNC(=O)CCC(=O)N(O)CCCCCN1` it is 23.5% (active).
The figure for `COC(=O)c1c(-c2ccc(OC)cc2)c2c(c3c4cc(OC)ccc4n(S(=O)(=O)c4ccc(F)cc4)c13)C(=O)N(C)C2` is 2.25%.
The figure for `Cc1cc(Br)cn2c(Cc3ccccc3C(F)(F)F)c(-c3ccc(C#N)cc3)nc12` is 4.55%; for `O=C(CSc1ccc(-c2ccccn2)nn1)Nc1ccccc1` it is 12.9% (active).
On to `CCOc1ccc(N(CC(=O)NC2CCCCCC2)S(=O)(=O)c2c(C)[nH]c(=O)[nH]c2=O)cc1`, for which the inhibition is 80.4% (active).
Then `O=C(COC(=O)COc1cc(Cl)c(Cl)cc1Cl)NC1CC1`, with 3.17%.
Then `C=CCn1c(SCC(=O)Nc2ccc(NC(C)=O)cc2)nc2sc(C)c(C)c2c1=O`, with 5%; and `O=S(=O)(c1cccs1)N1CCCc2nc(-c3ccc(Br)cc3)ccc21`, with 3.49%; and `C[C@H]1[C@H](c2ccccc2)Oc2cc(Br)ccc2S(=O)(=O)N1Cc1cccc(F)c1`, with 1.98%.
Then `CC(C)[C@@H](C)/C=C/[C@@H](C)[C@H]1CC[C@@H]2[C@]1(C)CCC1[C@]23C=C[C@]2(C[C@@H](O)CC[C@]12C)N(c1ccc([N+](=O)[O-])cn1)O3` (some centres not stated), with -0.39%; and `O=C(NC(Nc1nc2ccc([N+](=O)[O-])cc2s1)(C(F)(F)F)C(F)(F)F)c1ccccc1`, with 12.8% (active); and `COc1ccc(S(=O)(=O)Nc2ccc3c(c2)C(=O)N([C@H](C)CO)C[C@H](C)[C@@H](CN(C)C)OCCCC[C@H](C)O3)cc1`, with 2.32%.
`Cc1ccc(NC(=O)N2c3ccccc3SC2c2ccco2)c(C)c1` (configuration not stated): the inhibition was 5.53%.
The figure for `CC(C)[C@H]1COCCS(=O)(=O)N1Cc1ccccc1-c1cccc2c1sc1ccccc12` is 2.16%; for `CCOC(=O)CNC(=O)N(C)[C@H]1C[C@H]2c3[nH]c4c(-c5ccc6c(c5)OCO6)cccc4c3CCN2C(=O)[C@H]1[C@H](C)O` it is 1.25%.
The figure for `O=C(NNC(=O)c1ccccc1O)c1ccccc1O` is 30% (active).
The figure for `CN1C(=O)C(Br)(Br)CC1c1cccnc1` (configuration not stated) is 2.07%; for `CC1CCN(C(=O)c2ncn3c2C(=O)N[C@@H](C)C3)CC1` it is 0.88%.
Consider `Cc1cccc(NS(=O)(=O)c2cccc(C(=O)NNC(=O)c3ccccc3O)c2)c1`, for which the inhibition is 5.15%.
The figure for `C[C@@H]1ON(C)[C@H]2C[C@H]3c4cc(N5CCOCC5)ccc4CCN3C[C@@H]12` is 1.27%; for `Cc1cn(C2C=CC(CO)O2)c(=O)[nH]c1=O` (configuration not stated) it is 19.9% (active); for `COCc1cc(N2CCN(C(=O)OC(C)(C)C)C[C@@H]2C)ccc1N1CCN(Cc2ccccc2)[C@H](C)C1` it is -2.53%.
Then `COC(=O)C(C(=O)OC)c1ccccc1NS(=O)(=O)c1cccc2ccccc12`, with 3.8%; and `O=C(N[C@H](C(=O)N1CCC[C@H]1C(=O)NCCc1ccccc1Cl)c1ccccc1)c1ccccc1`, with 0.16%.
As to `CCOC(=O)Cn1c2c(n(-c3ccc(F)cc3)c1=O)C=C(c1ccccc1)[C@@H](C)C(C(=O)N(C)C1CCCCC1)=C2`, the inhibition was 3.33%.
Then `O=C(CO/N=C/c1ccccc1O)NNC(=O)c1ccccc1Cl`, with 0.32%; and `CN1CCCc2nc(-c3ccccc3)ccc21`, with 2.87%; and `CC(C)c1ccc(NC(=O)CCN2C(=O)c3ccc([N+](=O)[O-])cc3C2=O)cc1`, with -0.16%.
Then `C=C1c2c(Cl)ccc(O)c2C(O)=C2C(=O)[C@]3(O)C(O)=C(C(N)=O)C(=O)[C@@H](N(C)C)[C@@H]3[C@@H](O)C12` (some centres not stated), with 102% (active); and `COC(=O)[C@]12C[C@H](CC(=O)N3CCN(C(=O)C4CC4)CC3)C(=O)N(Cc3ccc4c(c3)OCO4)C1=C[C@H](C(C)(C)C)O[C@@H]2C`, with 2.87%; and `C[C@@H]1CN([C@H](C)CO)C(=O)CCCn2cc(nn2)CO[C@H]1CN(C)C(=O)Nc1ccc(N2CCCCC2)cc1`, with 1.36%.
As to `C=CC1=C(C(=O)O)N2C(=O)[C@@H](NC(=O)/C(=N/OCC(=O)O)c3csc(N)n3)[C@H]2SC1`, the inhibition is 102% (active).
For `CCCCCCCCN1C(=O)[C@@H](CC(=O)NCc2ccccc2)C[C@@]2(C(=O)OC)C1=C[C@H](C(C)(C)C)O[C@@H]2C`, the inhibition is 1.01%.
Then `O=C(Nc1ccc(C2CC2(Cl)Cl)cc1)c1cccc([N+](=O)[O-])c1` (configuration not stated), with 1.49%.
`CCOC(=O)C1=C(C(=O)OCC)C2N(Cc3ccc(C#N)cc3)c3ccccc3[C@@]23C[C@@H](C(=O)OC)N(S(=O)(=O)c2ccc(F)cc2)C3=N1` (some centres not stated): the inhibition is 2.71%.
Then `Cc1[nH]nc2c1C(c1ccc(Br)cc1)NC2=O` (configuration not stated), with 2.87%.
The figure for `CC(=NNC(N)=O)c1ccc(Cl)c(-n2cccc2)c1` is 5.68%; for `Cc1sc2nc(CSCC(=O)Nc3c(Cl)cccc3Cl)[nH]c(=O)c2c1C` it is -1.33%; for `O=C(NCc1ccccc1)[C@H]1CCCN1C(=O)[C@H]1CCCN1C(=O)N1CCOCC1` it is 1.72%.
With `O=C(CC(=O)N/N=C\c1cccc(Cl)c1Cl)NCc1ccccc1`, the inhibition is 3.05%.
Then `COc1cccc(CNC(=O)[C@H]2CCCN2C(=O)[C@H]2CCCN2C(=O)C2CCCCC2)c1`, with 2.87%.
